Screening results as filed in PubChem.
Tau ThT inhib: tau fibrillization inhibition (ThT binding); P10636; recombinant tau K18 P301L, heparin-induced fibrillization, ThT fluorescence; Potency, µM (highest dose often 57.4 µM), for the others: top-dose activity, negative = inhibition, actives largely listed as inhibitors; actives 2.1% (n = 270,000); AID 1460; also: potency is read from the fitted curve at half-maximal effect; nearly all actives have a fitted effect of over 55% in size
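Tau K18 P301L fragment (15 uM unlabeled plus 0.24 uM Alexa 594-labeled) in 100 mM sodium acetate pH 7 with compound, fibrillization induced by 20 uM heparin for 6 hr at 37 C. Thioflavin T (30 uM) added, fluorescence read after 1 hr (ex 450, em 510 nm).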
USP1-UAF1 inh: inhibitors of human USP1/UAF1 deubiquitinase; recombinant USP1/UAF1, Ub-Rhodamine cleavage fluorescence; Potency, µM (titrated, usually from 57.1 µM), without a hit: at the top dose activity change, negative = inhibition, hits mostly inhibitors; actives 0.23% (n = 390,000); also: potency is read from the fitted curve at half-maximal effect; nearly all actives have a fitted effect of over 60% in size
Target sequence (O94782 whole entry, looked up): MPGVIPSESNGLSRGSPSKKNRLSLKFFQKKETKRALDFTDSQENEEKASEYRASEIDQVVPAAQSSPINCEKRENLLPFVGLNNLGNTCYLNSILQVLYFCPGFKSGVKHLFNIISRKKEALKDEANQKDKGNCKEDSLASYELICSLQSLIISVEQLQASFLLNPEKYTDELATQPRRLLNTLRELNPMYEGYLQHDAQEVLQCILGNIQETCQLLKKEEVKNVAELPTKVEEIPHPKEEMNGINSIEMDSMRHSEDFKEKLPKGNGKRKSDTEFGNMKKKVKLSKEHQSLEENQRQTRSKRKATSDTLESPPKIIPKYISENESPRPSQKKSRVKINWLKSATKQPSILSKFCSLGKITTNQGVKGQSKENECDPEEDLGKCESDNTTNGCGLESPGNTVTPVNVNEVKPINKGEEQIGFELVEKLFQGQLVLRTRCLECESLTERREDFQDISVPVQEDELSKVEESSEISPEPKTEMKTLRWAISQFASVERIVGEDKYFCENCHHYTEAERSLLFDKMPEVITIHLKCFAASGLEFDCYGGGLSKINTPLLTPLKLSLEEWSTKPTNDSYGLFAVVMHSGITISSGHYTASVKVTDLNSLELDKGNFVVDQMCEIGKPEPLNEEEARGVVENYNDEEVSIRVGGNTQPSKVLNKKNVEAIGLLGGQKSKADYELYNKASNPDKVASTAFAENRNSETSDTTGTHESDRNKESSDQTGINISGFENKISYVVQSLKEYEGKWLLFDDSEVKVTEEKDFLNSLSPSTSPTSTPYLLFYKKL
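Step one: compound is pinned into 1nM USP1/UAF1 in HEPES pH 7.8 buffer with TCEP. Step two: 15 min room-temperature incubation. Step three: Ub-Rho (150nM final) starts cleavage, tracked by fluorescence over six one-minute reads.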
FBPA coupling cs: coupling enzyme interference in Giardia aldolase counter-screen; activity change, negative = inhibition, % at 58.2 µM, hits read low; AID 2472; actives 0.67% (n = 290,000); coupling enzyme system counterscreen, AmpLite Red fluorescence; in the data active = activity change below about -30%
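Coupling enzymes only (glyceraldehyde-3-phosphate) + compound, at 57.5 uM final, 10 min RT; add substrate/coupling/AmpLite Red mix, 20 min RT; fluorescence ex 525/em 598 nm. Actives flag coupling-system interference.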
Tau fibril FP: inhibitors of human tau fibril formation. P10636. K18 P301L tau heparin fibrillization, Alexa594 FP, 6 h. Potency, µM (doses to about 57.7 µM), without a hit: top-dose activity, negative = inhibition, actives largely listed as inhibitors. actives 0.39% (n = 280,000). AID 1468; also: potency is read from the fitted curve at half-maximal effect; nearly all actives have a fitted effect of over 55% in size
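K18 P301L tau (15 uM unlabeled/0.24 uM Alexa 594-labeled, final) + compound + heparin 20 uM final; 100 mM NaOAc pH 7; 6 hr 37 C; ThT 30 uM final added, 1 hr RT; FP ex 555/em 632 nm.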
Tau fluor cs: counter-screen for tau fibril formation inhibitors | AID 1463 | tau K18 P301L Alexa594 fluorescence, heparin fibrillization | Potency, µM (top dose mostly 57.7 µM), inactives show at the top dose activity change, negative = decrease | actives 0.93% (n = 280,000); also: potency is read from the fitted curve at half-maximal effect; nearly all actives have a fitted effect of over 55% in size
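Human tau K18 P301L (15 uM unlabeled, 0.24 uM Alexa 594-labeled) in 100 mM sodium acetate pH 7 with 20 uM heparin, 6 hr at 37 C. ThT 30 uM added, 1 hr ambient; Alexa 594 FP and total fluorescence read at 555/632 nm.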
* marks the source's active call; other numbers are inactive results; ? = inconclusive; . = no result given; [ ] = remark or other dose. Rows were chosen to be rich in hits. Some 2.3% of all compounds tested hit in one or more screens of this group. Unless noted, calls follow the shape of the dose curve; as a rule, active = well fitted curve in the direction sought with a large enough effect; inconclusive = small, poorly fitted or top-dose-only effect, or another doubt; inactive = no such curve, though single readings can be large; an effect the other way counts as inactive or inconclusive. % is scaled to controls: 0 for no effect and ±100 for the full control effect.

SMILES	Tau ThT inhib	USP1-UAF1 inh	FBPA coupling cs	Tau fibril FP	Tau fluor cs
Cc1csc2nc(-c3ccc(NS(=O)(=O)c4cccc(F)c4)cc3)cn12	-15%	-6%	.	?	?
CCOCCCNc1nc2c(C)cccn2c(=O)c1/C=C1\SC(=S)N(CC(C)C)C1=O	-14%	?	0	2%	-9%
O=C(c1cccc(Cl)c1)n1nc(-c2cccnc2)nc1NCc1ccccc1	?	-15%	.	-7%	-28%
COC(=O)C(N)Cc1ccc(O)cc1 (stereo not drawn)	-2%	-2%	4	4%	-4%
C/C(=N\Nc1nc2c(s1)CCCC2)c1ccccc1	14µM*	-11%	-6	-9%	?
O=C(N/N=C/c1ccccn1)c1sc2ccccc2c1Cl	?	-5%	-3	-8%	?
Cc1ccccc1NCc1ccccc1O	-14%	-26%	-33*	?	?
CCN(CC)C(=O)c1ccc2c(c1[N+](=O)[O-])C(=O)c1ccccc1C2=O	-2%	.	-42*	3%	0%
Cc1ccc(S(=O)(=O)NCC(Nc2cccc(Cl)c2)c2ccccc2)cc1 (stereo not drawn)	-1%	?	.	?	?
CCOc1ccc(-c2cc(NC(=O)Nc3cccc(C(C)=O)c3)c(C(=O)OC)s2)cc1	-5%	13%	.	-10%	-19%
O=C(CNc1ccc2ccccc2c1)N/N=C/c1cc2ccccc2nc1Cl	?	-25%	-13	-1%	13µM*[quencher]
COc1ccc(C(=O)CSc2nnc(-c3ccco3)c(-c3ccco3)n2)cc1	14µM*	-21%	-5	?	?
COC(=O)c1ccc(N/N=C/c2cc([N+](=O)[O-])cc(OC)c2O)cc1	?	-10%	1	13%	?
O=C(CSc1nc2cc(Cl)ccc2s1)c1cc2ccccc2o1	?	28µM*	-9	2%	-25%
Cc1ccc(NC(=O)Cn2c(=O)c3cc(Cl)ccc3n3nncc23)cc1	2%	-22%	.	-13%	-5%
Cc1sc2nc3c(SC(C)C(=O)O)cc(C(=O)c4ccccc4O)cn3c(=O)c2c1C (stereo not drawn)	14µM*	-21%	1	-12%	-7%
Cc1[nH]nc(Nc2ccc(Br)cc2)c1[N+](=O)[O-]	6.3µM*	-13%	-1	-2%	-28%
O=c1cc(O)c2sc(Nc3ccc(F)cc3)nc2[nH]1	28µM*	-5%	0	?	?
CCOC(=O)c1sc(N)c(C(N)=O)c1C	-9%	-24%	-33*	-3%	-5%
Cc1ccsc1C(=O)OCc1nc2ccsc2c(=O)[nH]1	.	-5%	.	.	.
C=CCCC(=O)N1CCC(n2nccc2NC(=O)c2ccccc2C)CC1	.	-6%	.	.	.
COc1cccc(/C=N/Nc2nnc3c(n2)[nH]c2ccccc23)c1OC	.	-14%	0	-3%	-3%
CC(=Nc1ccc(O)cc1)c1sc2ccccc2c1O	4.5µM*	113%	1	13%	?
COc1cc(CNc2ccc3[nH]c(=O)[nH]c3c2)ccc1OCC(=O)NC(C)(C)C	14µM*	-6%	-30*	?	?
CCSc1ncc(Cl)c(C(=O)Nc2c(C(=O)Nc3cccc(C)c3)oc3ccccc23)n1	4%	10%	.	-9%	-11%
SMILES	Tau ThT inhib	USP1-UAF1 inh	FBPA coupling cs	Tau fibril FP	Tau fluor cs
O=C(CN1C(=O)c2ccc(Br)cc2C1=O)NCC1CCCO1 (stereo not drawn)	.	-8%	3	.	.
O=C(O)/C(=C\c1ccc(-c2ccccc2[N+](=O)[O-])o1)c1ccccc1	.	-14%	-3	.	.
Cc1[nH]nc(N)c1N=Nc1ccc(Br)cc1	11µM*	.	1	6%	?
Cc1nc2ccc(-c3nc4cc(N)ccc4o3)cc2[nH]1	?	-7%	1	-1%	-23%
O=C(Nc1ccccc1)Nc1ccc(Br)c(Cl)c1	?	-4%	0	14µM*	?
CN(c1ccccc1)S(=O)(=O)c1cccc(NC(=O)c2cccc(C#N)c2)c1	.	-11%	.	.	.
COc1ccc(NC(=O)Cn2c(=O)n(Cc3ccco3)c(=O)c3sc4ccccc4c32)cc1Cl	16%	-6%	.	?	-20%
CC(C)c1ccc(Nc2cc(C(=O)NCCCN(C)Cc3ccccc3)c3ccccc3n2)cc1	6%	-5%	.	-6%	?
CC1=NC(=O)C(N=Nc2cccc(O)c2)N1c1ccccc1 (stereo not drawn)	5µM*	-9%	-2	-4%	?
O=C1/C(=C\c2cccs2)Sc2ccc3ccccc3c21	1µM*	32µM*	-2	-2%	-22%
CCOc1ccccc1C(=O)Nc1cc(Cl)ccc1O	?	-14%	-9	?	18µM*[quencher]
O=c1c2ccccc2nc(N/N=C/c2c(O)ccc3ccccc23)n1O	11µM*	-10%	-22	4%	?
CC(=O)Nc1ccc(C(=O)/C=C/c2ccco2)cc1	?	-16%	-5	?	?
CCN1CCN(c2cc(C)c3cc(NC(=O)c4cccs4)ccc3n2)CC1	?	-7%	8	12%	?
CCn1c2ccccc2c2cc(C3C(C#N)=C(N)Oc4n[nH]c(COC)c43)ccc21 (stereo not drawn)	16µM*	-18%	-8	-17%	?
CCCCCNC(=O)C1CCC(Cn2c(=O)c3sccc3n(CC)c2=O)CC1 (stereo not drawn)	3%	-25%	.	-3%	0%
N#C/C(=C\c1ccc(-c2ccc(C(=O)O)cc2)o1)C(=O)Nc1ccccc1C(=O)O	2.5µM*	-16%	.	2%	-25%
O=S(=O)(Oc1ccccc1/C=N/n1cnnc1)c1ccccc1	-5%	-2%	-49*	-3%	-1%
